Experimental data published in the supplement of paper PMC11732987, “Enantioselective OTUD7B fragment discovery through chemoproteomics screening and high-throughput optimisation” (Communications Chemistry, 2025).

Target: T1, UniProt Q9P2H5
T1 sequence (whole entry): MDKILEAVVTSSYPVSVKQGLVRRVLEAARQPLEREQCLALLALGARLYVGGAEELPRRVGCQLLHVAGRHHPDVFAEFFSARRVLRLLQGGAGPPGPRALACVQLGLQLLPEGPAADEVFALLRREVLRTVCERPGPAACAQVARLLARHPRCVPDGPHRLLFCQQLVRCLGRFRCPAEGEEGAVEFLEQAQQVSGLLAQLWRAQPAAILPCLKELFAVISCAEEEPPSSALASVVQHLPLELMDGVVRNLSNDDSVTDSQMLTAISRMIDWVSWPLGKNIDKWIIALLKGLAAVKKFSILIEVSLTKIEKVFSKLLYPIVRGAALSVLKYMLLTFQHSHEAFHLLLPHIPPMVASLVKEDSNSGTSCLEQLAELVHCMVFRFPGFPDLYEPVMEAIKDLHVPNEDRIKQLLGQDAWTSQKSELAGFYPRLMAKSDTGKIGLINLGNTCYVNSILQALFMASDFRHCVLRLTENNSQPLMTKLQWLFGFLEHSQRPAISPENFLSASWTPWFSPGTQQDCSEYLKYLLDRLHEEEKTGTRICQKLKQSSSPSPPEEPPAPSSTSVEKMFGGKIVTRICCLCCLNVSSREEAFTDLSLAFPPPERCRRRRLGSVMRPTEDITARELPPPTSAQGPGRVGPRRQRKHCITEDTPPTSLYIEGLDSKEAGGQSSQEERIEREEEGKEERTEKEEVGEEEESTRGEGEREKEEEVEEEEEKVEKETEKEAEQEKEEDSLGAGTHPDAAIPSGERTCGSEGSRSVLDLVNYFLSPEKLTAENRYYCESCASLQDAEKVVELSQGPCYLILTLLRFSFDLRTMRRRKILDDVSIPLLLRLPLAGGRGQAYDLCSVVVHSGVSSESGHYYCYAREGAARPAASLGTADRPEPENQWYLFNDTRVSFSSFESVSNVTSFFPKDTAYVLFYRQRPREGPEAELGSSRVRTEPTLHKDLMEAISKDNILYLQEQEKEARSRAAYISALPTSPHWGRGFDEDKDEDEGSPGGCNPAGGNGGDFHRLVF
Test: log2 ratio of Biotin-Ahx-Ub-VS probe labelling (fragment/DMSO); higher = less target engagement (more negative = stronger competition), active = hit call of the paper (q ≤ 0.05, log2 ratio ≤ -1)
Conditions: compound concentration: 200 uM; treatment time: 3 h
Procedure, shortened: (§1)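 Labelled DUBs from HEK293T lysate were NeutrAvidin-enriched, digested with LysC and trypsin, and run by diaPASEF LC-MS/MS. Before that, each 495 µg sample in Tris/CHAPS/IGEPAL buffer with protease inhibitors was treated in triplicate with fragment at 200 µM or vehicle for 3 h, then with Biotin-Ahx-Ub-VS at 0.5 µM final for 1 h. Values are average log2 ratios of fragment over vehicle by unpaired t-test, based on global-median-normalised Spectronaut label-free quantities from proteins with ≥2 unique peptides.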

log2 ratio of Biotin-Ahx-Ub-VS probe labelling, inactive:
CNC(=O)C1(NC(=O)CCl)CCCCC1 -0.0698
Cl.O=C(CCl)N1CCC(n2nc3ccccc3n2)CC1 -0.415
N#Cc1ccccc1N1CCN(C(=O)CCl)CC1 -0.617
O=C(CCl)NC(Cn1ccccc1=O)c1ccccc1 (stereo not drawn) 0.148
O=C(CCl)N1CC=C(c2c[nH]c3ccccc23)CC1 -0.734
O=C(CCl)NC1CCC(C(F)(F)F)CC1 (stereo not drawn) 0.159
Cc1ccc2nnc(CNC(=O)CCl)n2c1 -0.342
Cl.Cn1nccc1C(NC(=O)CCl)c1ccccc1 (stereo not drawn) -0.154
O=C(CCl)Nc1ccc(F)cc1F -0.199
Cc1n[nH]c2c1CN(C(=O)CCl)CC2 -0.801
O=C(CCl)N1CCOC2(CCC2)CC1 -0.184
CC(NC(=O)CCl)c1cccc(Cl)c1 (stereo not drawn) -0.25
O=C(CCl)NCC1(c2ccccc2)CC1 -0.071
CC1(NC(=O)CCl)CCS(=O)(=O)C1 (stereo not drawn) -0.61
Cc1cccn2cc(CCNC(=O)CCl)nc12.Cl -0.379
CN(CCc1ncc(Br)cn1)C(=O)CCl.Cl -0.437
O=C(CCl)N1CCCCC12CCOCC2 -0.444
Cl.O=C(CN1CCN(C(=O)CCl)CC1)Nc1ccc(F)cc1 -0.164
O=C(CCl)NCCc1ccc2c(c1)OCCO2 -0.0308
O=C(CCl)NC1(c2ccc3c(c2)OCCO3)CCCC1 -0.3
COCC[C@@H](NC(=O)CCl)c1ccccc1 -0.159
CC(NC(=O)CCl)c1ccc2[nH]ncc2c1 (stereo not drawn) -0.0706
Cl.Cn1ncc2c1CC(NC(=O)CCl)CC2 (stereo not drawn) -0.257
CCC1c2ccsc2CCN1C(=O)CCl (stereo not drawn) -0.118
Cc1cccnc1NC(=O)C1CCN(C(=O)CCl)CC1.Cl -0.348
O=C(CCl)N1CCCC2CCCCC21 (stereo not drawn) -0.193
Cl.Cn1cnc2cc(CNC(=O)CCl)ccc21 -0.126
Cl.Cn1c(CNC(=O)CCl)nc2cccnc21 -0.199
N#Cc1ccc(Cl)cc1NC(=O)CCl 0.0403
CN(C(=O)CCl)c1nc2ccccc2s1 -0.266
Cc1n[nH]c(=O)c2c(NC(=O)CCl)oc(C)c12 -0.144
CC(=O)Nc1ccc(NC(=O)CCl)cc1 -0.0361
O=C(CCl)N1CCOC2(CCC2)C1 0.0475
Cl.O=C(CCl)N1CCc2ncncc2C1 -0.288

Target: T2, UniProt Q9UGI0
T2 sequence (whole entry): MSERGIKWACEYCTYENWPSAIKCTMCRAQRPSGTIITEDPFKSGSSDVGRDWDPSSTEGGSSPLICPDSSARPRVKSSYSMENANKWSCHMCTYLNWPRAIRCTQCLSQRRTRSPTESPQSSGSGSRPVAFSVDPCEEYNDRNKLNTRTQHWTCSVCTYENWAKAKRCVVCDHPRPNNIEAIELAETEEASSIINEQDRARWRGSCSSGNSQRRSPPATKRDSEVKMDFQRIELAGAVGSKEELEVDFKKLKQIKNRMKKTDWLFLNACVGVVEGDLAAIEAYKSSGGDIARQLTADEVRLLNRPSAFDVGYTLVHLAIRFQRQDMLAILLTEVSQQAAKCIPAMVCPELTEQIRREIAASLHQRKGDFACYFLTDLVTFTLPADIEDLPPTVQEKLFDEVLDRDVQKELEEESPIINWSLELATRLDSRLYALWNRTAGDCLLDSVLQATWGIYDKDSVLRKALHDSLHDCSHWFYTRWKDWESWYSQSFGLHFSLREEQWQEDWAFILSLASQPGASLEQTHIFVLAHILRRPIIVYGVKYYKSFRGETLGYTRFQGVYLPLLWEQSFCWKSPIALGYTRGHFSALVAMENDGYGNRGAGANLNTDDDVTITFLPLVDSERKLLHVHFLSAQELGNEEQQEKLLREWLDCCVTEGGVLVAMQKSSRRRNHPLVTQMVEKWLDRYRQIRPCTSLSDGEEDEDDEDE
Test: as above
Conditions: compound concentration: 200 uM; treatment time: 3 h
Procedure, shortened: as §1

log2 ratio of Biotin-Ahx-Ub-VS probe labelling, active:
N#Cc1ccccc1N1CCN(C(=O)CCl)CC1 -2.22
O=C(CCl)N1CC=C(c2c[nH]c3ccccc23)CC1 -1.14
Cc1n[nH]c2c1CN(C(=O)CCl)CC2 -1.32
O=C(CCl)N1CCOC2(CCC2)CC1 -1.19
CC(NC(=O)CCl)c1cccc(Cl)c1 (stereo not drawn) -1.18
O=C(CCl)NCC1(c2ccccc2)CC1 -1.08
CN(C(=O)CCl)c1nc2ccccc2s1 -1.12
CC(=O)Nc1ccc(NC(=O)CCl)cc1 -1.31
Cl.O=C(CCl)N1CCc2ncncc2C1 -1.57

log2 ratio of Biotin-Ahx-Ub-VS probe labelling, inactive:
CNC(=O)C1(NC(=O)CCl)CCCCC1 0.0155
Cl.O=C(CCl)N1CCC(n2nc3ccccc3n2)CC1 -0.422
O=C(CCl)NC(Cn1ccccc1=O)c1ccccc1 (stereo not drawn) -0.146
O=C(CCl)NC1CCC(C(F)(F)F)CC1 (stereo not drawn) -0.54
Cc1ccc2nnc(CNC(=O)CCl)n2c1 0.244
Cl.Cn1nccc1C(NC(=O)CCl)c1ccccc1 (stereo not drawn) -0.583
O=C(CCl)Nc1ccc(F)cc1F -0.962
CC1(NC(=O)CCl)CCS(=O)(=O)C1 (stereo not drawn) -0.698
Cc1cccn2cc(CCNC(=O)CCl)nc12.Cl -0.18
CN(CCc1ncc(Br)cn1)C(=O)CCl.Cl -0.752
O=C(CCl)N1CCCCC12CCOCC2 -0.517
Cl.O=C(CN1CCN(C(=O)CCl)CC1)Nc1ccc(F)cc1 -0.166
O=C(CCl)NCCc1ccc2c(c1)OCCO2 -0.256
O=C(CCl)NC1(c2ccc3c(c2)OCCO3)CCCC1 -0.26
COCC[C@@H](NC(=O)CCl)c1ccccc1 -0.681
CC(NC(=O)CCl)c1ccc2[nH]ncc2c1 (stereo not drawn) -0.756
Cl.Cn1ncc2c1CC(NC(=O)CCl)CC2 (stereo not drawn) -0.162
CCC1c2ccsc2CCN1C(=O)CCl (stereo not drawn) -0.444
Cc1cccnc1NC(=O)C1CCN(C(=O)CCl)CC1.Cl -0.465
O=C(CCl)N1CCCC2CCCCC21 (stereo not drawn) -0.134
Cl.Cn1cnc2cc(CNC(=O)CCl)ccc21 -0.308
Cl.Cn1c(CNC(=O)CCl)nc2cccnc21 -0.199
N#Cc1ccc(Cl)cc1NC(=O)CCl -0.441
Cc1n[nH]c(=O)c2c(NC(=O)CCl)oc(C)c12 0.264
O=C(CCl)N1CCOC2(CCC2)C1 -0.71
